In PubChem BioAssay (NCI):
Compounds without any hit were thinned out: in the full panel of roughly 83,000, 20% have a hit.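 Growth was measured after 48 h exposure to one concentration of compound in 96-well plates. Values under 10 count as active.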 Values without a mark were called inactive. Active and inactive are the calls of the source.

Tests used:
Assay in all cases: NCI-60 one-dose screen, 48 h (100 = growth as untreated, 0 = no growth, -100 = all killed)
Details in all cases: 10 µM unless noted
DU-145 prostate = test system: DU-145 prostate
K-562 leukemia = test system: K-562 leukemia
MALME-3M melanoma = test system: MALME-3M melanoma
MDA-MB-231 breast = test system: MDA-MB-231 breast
RXF 393 renal = test system: RXF 393 renal
SF-268 CNS = test system: SF-268 CNS
SF-295 CNS = test system: SF-295 CNS
SF-539 CNS = test system: SF-539 CNS
UACC-257 melanoma = test system: UACC-257 melanoma
M14 melanoma = test system: M14 melanoma
HCT-15 colon = test system: HCT-15 colon
HT29 colon = test system: HT29 colon
SNB-75 CNS = test system: SNB-75 CNS
SNB-19 CNS = test system: SNB-19 CNS
U251 CNS = test system: U251 CNS
PC-3 prostate = test system: PC-3 prostate
SK-MEL-5 melanoma = test system: SK-MEL-5 melanoma
UACC-62 melanoma = test system: UACC-62 melanoma
LOX IMVI melanoma = test system: LOX IMVI melanoma
SK-MEL-28 melanoma = test system: SK-MEL-28 melanoma

Row | SMILES | growth (DU-145 prostate) | growth (K-562 leukemia) | growth (MALME-3M melanoma) | growth (MDA-MB-231 breast) | growth (RXF 393 renal) | growth (SF-268 CNS) | growth (SF-295 CNS) | growth (SF-539 CNS) | growth (UACC-257 melanoma) | growth (M14 melanoma) | growth (HCT-15 colon) | growth (HT29 colon) | growth (SNB-75 CNS) | growth (SNB-19 CNS) | growth (U251 CNS) | growth (PC-3 prostate) | growth (SK-MEL-5 melanoma) | growth (UACC-62 melanoma) | growth (LOX IMVI melanoma) | growth (SK-MEL-28 melanoma)
1 | C#CCOc1cccc(-c2nc(N)nc(Nc3ccccc3SSc3ccccc3Nc3nc(N)nc(-c4cccc(OCC#C)c4)n3)n2)c1 | 55.2% | 43.5% | 96.8% | 48.1% | 81.8% | -11.5% (active) | -69.8% (active) | 59.2% | 108% | 66.6% | 28.6% | 96.9% | 27.7% | -9.77% (active) | -48.9% (active) | 7.33% (active) | 57.3% | 63.9% | -52.8% (active) | 88.9%
2 | COC(=O)CNC(=O)c1cccc(-c2cc(=O)c3c(OC)c(OC)c(OC)cc3o2)c1 | 108% | 125% | 95.2% | 101% | 99.4% | 101% | 101% | 103% | 103% | 103% | 96% | 110% | 99.5% | 92.6% | 106% | 95.6% | 98.6% | 90.2% | 97.5% | 106%
3 | CN(C)S(=O)(=O)c1ccc(-c2nc(C(Cl)Cl)nc3cc(-c4ccccc4)nn23)cc1 | 79.2% | 52.2% | 15.3% | 48.8% | 84.4% | 88.2% | 86.7% | 77.8% | 105% | 74% | 47.7% | 45.6% | 84.7% | 85.2% | 66.2% | 87.7% | 92% | 11.7% | 44.5% | -4.08% (active)
4 | Cc1ccc2c(n1)C(=O)C(Cl)=C(Nc1ccc(C)c(C)c1)C2=O | 6.17% (active) | 4.14% (active) | 85.4% | 49.3% | 85.7% | 79.1% | 44.7% | 59.9% | 16% | 42.5% | 23.6% | 103% | 87.6% | 56.2% | 71.8% | 45.3% | 6.91% (active) | 49.3% | 0.982% (active) | 58.3%
5 | COc1ccc(/C=N\NC(=O)c2cnn(CC(O)c3ccccc3)c2N)cc1OCc1ccc(Cl)cc1 (stereo not given) | 55.3% | 60.2% | 65.2% | 67% | 41.8% | 91.6% | 56.9% | 69.4% | 85% | 68.4% | 70.5% | 90.6% | 60.8% | 68.2% | 60.6% | 63.6% | 92.2% | 81.1% | 54.6% | 71.4%
6 | COc1ccc(-c2c3c(cn2Cc2cccc(OC)c2)-c2oncc2CCC3)cc1 | 101% | 85.6% | 95.6% | 101% | 111% | 99.5% | 97% | 97.8% | 96.6% | 91.6% | 95.1% | 109% | 103% | 93.4% | 93.2% | 85.4% | 100% | 79.3% | 95.2% | 110%
7 | Clc1ccc(CSc2nnc(-c3ccc(Cl)cc3)n2-c2ccccc2)cc1 | 95.8% | 91.3% | 86.3% | 77.7% | 57.1% | 70.2% | 78.4% | 65.1% | 87.6% | 85.4% | 93.3% | 84% | -0.642% (active) | 62% | 81.2% | 71% | 94.3% | 85.8% | 88.6% | 98.8%
